Source: article PMC11006913
Residue numbers refer to the chain shown, from its start.

These sequences were tested against HOXC9 (Homo sapiens, UniProt P31274 178-260) (assay: PBM; 200 nM protein, PBS). Conditions: dsDNA, one strand shown.
Sequence of HOXC9 (Homo sapiens, UniProt P31274 178-260) (P31274 178-260): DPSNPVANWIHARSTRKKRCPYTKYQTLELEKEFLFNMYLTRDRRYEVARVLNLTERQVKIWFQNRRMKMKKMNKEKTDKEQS
In the case of TCCCAGGA, the binding signal is reported as 9.58 upbm affinity estimate (log intensity, higher = more binding, comparable within an allelic series). AGGGGGGG was tested, and the binding signal was 9.24 upbm affinity estimate (log intensity, higher = more binding, comparable within an allelic series). CCGGACCA was tested, and the binding signal was 9.57 upbm affinity estimate (log intensity, higher = more binding, comparable within an allelic series). With CGCCGAAG the binding signal was 9.6 upbm affinity estimate (log intensity, higher = more binding, comparable within an allelic series). CGTGGCGC was tested, and the binding signal was 9.5 upbm affinity estimate (log intensity, higher = more binding, comparable within an allelic series). In the case of CGGGGGTC, the binding signal is reported as 9.65 upbm affinity estimate (log intensity, higher = more binding, comparable within an allelic series). With ATTTGAAC the binding signal was 10.8 upbm affinity estimate (log intensity, higher = more binding, comparable within an allelic series). In the case of CCTACCGC, the binding signal is reported as 9.63 upbm affinity estimate (log intensity, higher = more binding, comparable within an allelic series). With CGAGGCAC the binding signal was 9.79 upbm affinity estimate (log intensity, higher = more binding, comparable within an allelic series).

These sequences were tested against MSX2 (Homo sapiens, UniProt P35548 130-214, R199I) (assay: PBM; 200 nM protein, PBS). Conditions: dsDNA, one strand shown.
Sequence of MSX2 (Homo sapiens, UniProt P35548 130-214, R199I) (P35548 130-214 R199I): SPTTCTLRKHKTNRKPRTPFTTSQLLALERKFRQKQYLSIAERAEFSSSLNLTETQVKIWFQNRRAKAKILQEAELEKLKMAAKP
For CCGGACCA, the binding signal was 9.46 upbm affinity estimate (log intensity, higher = more binding, comparable within an allelic series). With CGGGCTTC the binding signal was 9.39 upbm affinity estimate (log intensity, higher = more binding, comparable within an allelic series). For CGAGGCAC, the binding signal was 9.52 upbm affinity estimate (log intensity, higher = more binding, comparable within an allelic series).

The sequences below were run against ALX1 (Homo sapiens, UniProt Q15699 118-204, L144V) (assay: PBM; 200 nM protein, PBS). Conditions: dsDNA, one strand shown.
Sequence of ALX1 (Homo sapiens, UniProt Q15699 118-204, L144V) (Q15699 118-204 L144V): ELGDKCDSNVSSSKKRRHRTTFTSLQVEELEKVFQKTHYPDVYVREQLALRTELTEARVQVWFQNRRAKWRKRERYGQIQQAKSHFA
For ATTAATCA, the binding signal was 11.5 upbm affinity estimate (log intensity, higher = more binding, comparable within an allelic series). TTAATGAA was tested, and the binding signal was 11 upbm affinity estimate (log intensity, higher = more binding, comparable within an allelic series). With GTGGGGGA the binding signal was 6.51 upbm affinity estimate (log intensity, higher = more binding, comparable within an allelic series). For GGCCCCCA, the binding signal was 6.64 upbm affinity estimate (log intensity, higher = more binding, comparable within an allelic series).

Each sequence was assayed against ALX3 (Homo sapiens, UniProt O95076 139-225, N203Q) (assay: PBM; 200 nM protein, PBS). Conditions: dsDNA, one strand shown.
Sequence of ALX3 (O95076 139-225 N203Q): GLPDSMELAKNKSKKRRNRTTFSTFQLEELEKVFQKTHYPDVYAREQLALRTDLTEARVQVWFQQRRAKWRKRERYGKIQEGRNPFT
With CCAGGCAG the binding signal was 7.78 upbm affinity estimate (log intensity, higher = more binding, comparable within an allelic series). ATTAATCA was tested, and the binding signal was 8.54 upbm affinity estimate (log intensity, higher = more binding, comparable within an allelic series). For ACCGCCGG, the binding signal was 7.72 upbm affinity estimate (log intensity, higher = more binding, comparable within an allelic series). CAGACCCC was tested, and the binding signal was 7.73 upbm affinity estimate (log intensity, higher = more binding, comparable within an allelic series). CCCTTGCG was tested, and the binding signal was 7.69 upbm affinity estimate (log intensity, higher = more binding, comparable within an allelic series). In the case of CAGGCCCC, the binding signal is reported as 7.7 upbm affinity estimate (log intensity, higher = more binding, comparable within an allelic series).

Each sequence was assayed against T1, PAX4 (Homo sapiens, UniProt O43316 9-242, R200Q) (assay: PBM; 200 nM protein, PBS). Conditions: dsDNA, one strand shown.
T1 sequence: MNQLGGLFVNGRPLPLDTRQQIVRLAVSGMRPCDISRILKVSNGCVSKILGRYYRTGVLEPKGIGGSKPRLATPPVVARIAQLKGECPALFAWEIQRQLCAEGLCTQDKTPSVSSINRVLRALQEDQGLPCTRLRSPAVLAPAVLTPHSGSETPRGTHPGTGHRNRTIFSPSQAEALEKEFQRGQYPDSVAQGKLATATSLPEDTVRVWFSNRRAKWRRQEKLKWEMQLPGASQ
For AGGGGGGG, the binding signal was 9.15 upbm affinity estimate (log intensity, higher = more binding, comparable within an allelic series). GTGGGGGA was tested, and the binding signal was 9.37 upbm affinity estimate (log intensity, higher = more binding, comparable within an allelic series). GATAATGA was tested, and the binding signal was 11.2 upbm affinity estimate (log intensity, higher = more binding, comparable within an allelic series). CGGGCTTC was tested, and the binding signal was 9.21 upbm affinity estimate (log intensity, higher = more binding, comparable within an allelic series).

The sequences below were run against HOXC9 (Homo sapiens, UniProt P31274 178-260, R193K) (assay: PBM; 200 nM protein, PBS). Conditions: dsDNA, one strand shown.
Sequence of HOXC9 (Homo sapiens, UniProt P31274 178-260, R193K) (P31274 178-260 R193K): as the sequence (P31274 178-260) above, with R16K counted along it
For TCCCAGGA, the binding signal was 9.57 upbm affinity estimate (log intensity, higher = more binding, comparable within an allelic series). In the case of AGGGGGGG, the binding signal is reported as 9.31 upbm affinity estimate (log intensity, higher = more binding, comparable within an allelic series). CCGGACCA was tested, and the binding signal was 9.51 upbm affinity estimate (log intensity, higher = more binding, comparable within an allelic series). In the case of CGCCGAAG, the binding signal is reported as 9.42 upbm affinity estimate (log intensity, higher = more binding, comparable within an allelic series). In the case of CGTGGCGC, the binding signal is reported as 9.45 upbm affinity estimate (log intensity, higher = more binding, comparable within an allelic series). For CGGGGGTC, the binding signal was 9.62 upbm affinity estimate (log intensity, higher = more binding, comparable within an allelic series). For ATTTGAAC, the binding signal was 11 upbm affinity estimate (log intensity, higher = more binding, comparable within an allelic series). In the case of CCTACCGC, the binding signal is reported as 9.56 upbm affinity estimate (log intensity, higher = more binding, comparable within an allelic series). In the case of CGAGGCAC, the binding signal is reported as 9.72 upbm affinity estimate (log intensity, higher = more binding, comparable within an allelic series).

These sequences were tested against HOXA2 (Homo sapiens, UniProt O43364 129-215, R185K) (assay: PBM; 200 nM protein, PBS). Conditions: dsDNA, one strand shown.
Sequence of HOXA2 (O43364 129-215 R185K): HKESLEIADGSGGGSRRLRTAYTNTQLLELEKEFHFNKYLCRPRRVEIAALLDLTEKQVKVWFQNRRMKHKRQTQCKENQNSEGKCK
For TAATGACA, the binding signal was 13.4 upbm affinity estimate (log intensity, higher = more binding, comparable within an allelic series). For CGCCGGGC, the binding signal was 10.2 upbm affinity estimate (log intensity, higher = more binding, comparable within an allelic series). CTGGCGGC was tested, and the binding signal was 10.3 upbm affinity estimate (log intensity, higher = more binding, comparable within an allelic series). In the case of ATTAATCA, the binding signal is reported as 13.3 upbm affinity estimate (log intensity, higher = more binding, comparable within an allelic series). With TAATGATA the binding signal was 13.2 upbm affinity estimate (log intensity, higher = more binding, comparable within an allelic series). With ACCGCCGG the binding signal was 10.2 upbm affinity estimate (log intensity, higher = more binding, comparable within an allelic series). With TTAATGAA the binding signal was 12.9 upbm affinity estimate (log intensity, higher = more binding, comparable within an allelic series). With CCTAATGA the binding signal was 13.4 upbm affinity estimate (log intensity, higher = more binding, comparable within an allelic series). With ATAATGAT the binding signal was 13.1 upbm affinity estimate (log intensity, higher = more binding, comparable within an allelic series). In the case of GGTAATGA, the binding signal is reported as 13 upbm affinity estimate (log intensity, higher = more binding, comparable within an allelic series). CATAATGA was tested, and the binding signal was 13.1 upbm affinity estimate (log intensity, higher = more binding, comparable within an allelic series). For CATCATTA, the binding signal was 13.2 upbm affinity estimate (log intensity, higher = more binding, comparable within an allelic series). In the case of TATAATGA, the binding signal is reported as 12.8 upbm affinity estimate (log intensity, higher = more binding, comparable within an allelic series). In the case of ATAATGAC, the binding signal is reported as 13.2 upbm affinity estimate (log intensity, higher = more binding, comparable within an allelic series). With GATAATGA the binding signal was 13.3 upbm affinity estimate (log intensity, higher = more binding, comparable within an allelic series).

The sequences below were run against ALX1 (Homo sapiens, UniProt Q15699 118-204, L144R) (assay: PBM; 200 nM protein, PBS). Conditions: dsDNA, one strand shown.
Sequence of ALX1 (Homo sapiens, UniProt Q15699 118-204, L144R) (Q15699 118-204 L144R): as the sequence (Q15699 118-204 L144V) above, with V27R counted along it
In the case of ATTAATCA, the binding signal is reported as 11.3 upbm affinity estimate (log intensity, higher = more binding, comparable within an allelic series). With TTAATGAA the binding signal was 10.7 upbm affinity estimate (log intensity, higher = more binding, comparable within an allelic series). GTGGGGGA was tested, and the binding signal was 6.24 upbm affinity estimate (log intensity, higher = more binding, comparable within an allelic series). In the case of GGCCCCCA, the binding signal is reported as 6.56 upbm affinity estimate (log intensity, higher = more binding, comparable within an allelic series).

These sequences were tested against T2, PAX4 (Homo sapiens, UniProt O43316 9-242, F177V) (assay: PBM; 200 nM protein, PBS). Conditions: dsDNA, one strand shown.
T2 sequence: T1 sequence with F169V, Q192R
In the case of AGGGGGGG, the binding signal is reported as 8.93 upbm affinity estimate (log intensity, higher = more binding, comparable within an allelic series). For GTGGGGGA, the binding signal was 9.35 upbm affinity estimate (log intensity, higher = more binding, comparable within an allelic series). GATAATGA was tested, and the binding signal was 10.3 upbm affinity estimate (log intensity, higher = more binding, comparable within an allelic series). In the case of CGGGCTTC, the binding signal is reported as 9.17 upbm affinity estimate (log intensity, higher = more binding, comparable within an allelic series).

Each sequence was assayed against HOXA4 (Homo sapiens, UniProt Q00056 201-287) (assay: PBM; 200 nM protein, PBS). Conditions: dsDNA, one strand shown.
Sequence of HOXA4 (Q00056 201-287): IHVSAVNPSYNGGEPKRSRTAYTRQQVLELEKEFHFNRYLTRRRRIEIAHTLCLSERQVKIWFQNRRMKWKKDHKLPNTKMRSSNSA
With TAATGACA the binding signal was 13.8 upbm affinity estimate (log intensity, higher = more binding, comparable within an allelic series). For CGCCGGGC, the binding signal was 9.84 upbm affinity estimate (log intensity, higher = more binding, comparable within an allelic series). CTGGCGGC was tested, and the binding signal was 9.58 upbm affinity estimate (log intensity, higher = more binding, comparable within an allelic series). For ACCTCTCG, the binding signal was 9.69 upbm affinity estimate (log intensity, higher = more binding, comparable within an allelic series). With CCAGGCAG the binding signal was 9.85 upbm affinity estimate (log intensity, higher = more binding, comparable within an allelic series). ATTAATCA was tested, and the binding signal was 13.6 upbm affinity estimate (log intensity, higher = more binding, comparable within an allelic series). TAATGATA was tested, and the binding signal was 13.9 upbm affinity estimate (log intensity, higher = more binding, comparable within an allelic series). ACCGCCGG was tested, and the binding signal was 9.85 upbm affinity estimate (log intensity, higher = more binding, comparable within an allelic series). For TTAATGAA, the binding signal was 13.8 upbm affinity estimate (log intensity, higher = more binding, comparable within an allelic series). For ATCATTAC, the binding signal was 13.6 upbm affinity estimate (log intensity, higher = more binding, comparable within an allelic series). CCTAATGA was tested, and the binding signal was 13.7 upbm affinity estimate (log intensity, higher = more binding, comparable within an allelic series). For ATAATGAT, the binding signal was 13.9 upbm affinity estimate (log intensity, higher = more binding, comparable within an allelic series). In the case of GGTAATGA, the binding signal is reported as 13.5 upbm affinity estimate (log intensity, higher = more binding, comparable within an allelic series). CATAATGA was tested, and the binding signal was 13.6 upbm affinity estimate (log intensity, higher = more binding, comparable within an allelic series). With CATCATTA the binding signal was 14 upbm affinity estimate (log intensity, higher = more binding, comparable within an allelic series). ACCCGTGG was tested, and the binding signal was 9.78 upbm affinity estimate (log intensity, higher = more binding, comparable within an allelic series). For TATAATGA, the binding signal was 13.6 upbm affinity estimate (log intensity, higher = more binding, comparable within an allelic series). With ATAATGAC the binding signal was 13.7 upbm affinity estimate (log intensity, higher = more binding, comparable within an allelic series). CGGCGGTC was tested, and the binding signal was 9.77 upbm affinity estimate (log intensity, higher = more binding, comparable within an allelic series). For GATAATGA, the binding signal was 13.9 upbm affinity estimate (log intensity, higher = more binding, comparable within an allelic series). With GGCCCCCA the binding signal was 9.71 upbm affinity estimate (log intensity, higher = more binding, comparable within an allelic series). In the case of TATTTAAA, the binding signal is reported as 12 upbm affinity estimate (log intensity, higher = more binding, comparable within an allelic series). With CGGGCTTC the binding signal was 9.6 upbm affinity estimate (log intensity, higher = more binding, comparable within an allelic series). With CCCTTGCG the binding signal was 9.61 upbm affinity estimate (log intensity, higher = more binding, comparable within an allelic series). CAGGCCCC was tested, and the binding signal was 9.7 upbm affinity estimate (log intensity, higher = more binding, comparable within an allelic series). ATTCATTA was tested, and the binding signal was 13.7 upbm affinity estimate (log intensity, higher = more binding, comparable within an allelic series).

What follows are sequences tested against MSX2 (Homo sapiens, UniProt P35548 130-214) (assay: PBM; 200 nM protein, PBS). Conditions: dsDNA, one strand shown.
Sequence of MSX2 (Homo sapiens, UniProt P35548 130-214) (P35548 130-214): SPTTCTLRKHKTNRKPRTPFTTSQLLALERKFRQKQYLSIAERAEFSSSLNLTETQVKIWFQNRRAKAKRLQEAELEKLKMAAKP
CCGGACCA was tested, and the binding signal was 9.39 upbm affinity estimate (log intensity, higher = more binding, comparable within an allelic series). With CGGGCTTC the binding signal was 9.32 upbm affinity estimate (log intensity, higher = more binding, comparable within an allelic series).
